The list is not random: actives were taken first. Their share in the collection is about 11%.
BAZ2B block – BAZ2B (human) inhibition; 4.4% of 360,000 active; Potency, µM (top dose mostly 114 µM), usual class: inhibitors; AlphaScreen BAZ2B-H3K14Ac peptide displacement; note: nearly all actives have a fitted effect of over 60% in size
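Multi-concentration screen (max 110 uM) measuring displacement of acetylated histone H3 peptide from BAZ2B by AlphaScreen, using 50 nM protein, 50 nM peptide and 10 ug/mL streptavidin donor plus Ni-chelate acceptor beads.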
HP1b binding inh – HP1-beta chromodomain-methylated histone interaction inhibition | P83916 | AlphaScreen HP1-beta / biotin-H3K9me3 peptide binding | Potency, µM (series often up to 114 µM), usual class: inhibitors | 0.56% of 390,000 active | AID 540317; note: nearly all actives have a fitted effect of over 70% in size
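HP1-beta protein (50 nM final) preincubated 30 min at room temperature with biotinylated H3(1-18)K9me3 peptide (50 nM) in PBS pH 7.4, 0.01% Tween-20, then compound added for 30 min. AlphaScreen streptavidin donor/nickel chelate acceptor beads (10 ug/mL final), 30 min dark, luminescence read.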
G9a block – blocks human histone lysine methyltransferase G9a. G9a H3K9 monomethylation, AlphaScreen, 2 h. Potency, µM (doses to about 102 µM), hits mostly inhibitors. Q96KQ7. 8.8% of 350,000 active; note: nearly all actives have a fitted effect of over 75% in size
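AlphaScreen read-out: biotin-H3K9 peptide (500 nM) methylation by 20 nM enzyme with 20 uM SAM, 2 h at room temperature after 15 min compound preincubation; anti-monomethyl H3K9 antibody plus donor/acceptor beads, 10 min dark.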
L3MBTL1 inh – inhibitors of human L3MBTL1. Q9Y468. AlphaScreen L3MBTL1–H3K9me1 peptide binding. Potency, µM (series often up to 57.1 µM), hits mostly inhibitors. 0.66% of 230,000 active. AID 485360; note: nearly all actives have a fitted effect of over 60% in size
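Read-out is AlphaScreen signal from streptavidin donor and nickel chelate acceptor beads (10 ug/mL final each) bridging L3MBTL1 (50 nM) and biotinylated K9-monomethylated H3(1-15) peptide (75 nM), after 30 min compound exposure at room temperature.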
JMJD2A Tudor – JMJD2A Tudor domain (human) inhibition | Potency, µM (series often up to 114 µM), most hits filed as inhibitors | 4.4% of 390,000 active | O75164 | AlphaScreen JMJD2A-Tudor / H3K4me3 peptide binding; note: nearly all actives have a fitted effect of over 50% in size
Of the large screens only hits and unclear results are named; the others gave an inactive call; ! = not confirmed by another sample. Calls come from the whole dose curve; as a rule, active = well fitted inhibition curve with a large enough effect; inconclusive = small, poorly fitted or top-dose-only effect; inactive = no such curve, though single readings can be large or run the other way.

Cc1cc(C)cc(C(=O)N(CCc2ccccc2)C2CC3CCC(C2)N3C)c1 (stereo not drawn)	none (no result: G9a block)
COc1ccc(CC(=O)Nc2cc(-c3nc4cccnc4s3)ccc2C)cc1	BAZ2B block inconclusive, G9a block inconclusive, JMJD2A Tudor inconclusive (no result: L3MBTL1 inh)
COc1ccc(OC)c(C(=O)NC(CC(N)=O)c2ccc(N3CCN(c4ccccn4)CC3)c([N+](=O)[O-])c2)c1 (stereo not drawn)	BAZ2B block inconclusive, G9a block 79µM
CCCc1cc(=O)[nH]c(SCC(=O)N2CCN(S(=O)(=O)c3ccc(Cl)cc3)CC2)n1	none
COc1ccc(/C=C/C(=O)NCCCN2CCCCCC2)cc1	G9a block 50.1µM, JMJD2A Tudor inconclusive (no result: L3MBTL1 inh)
CC(=O)Nc1ccc(S(=O)(=O)N(C)CC(=O)Nc2ccccc2N2CCCC2)cc1	G9a block 44.7µM
C[n+]1c(-c2ccccc2)cc2c(=Cc3ccc([N+](=O)[O-])cc3)c3ccccc3n21	HP1b binding inh inconclusive, JMJD2A Tudor 45µM (no result: BAZ2B block, G9a block, L3MBTL1 inh)
COc1ccc(NS(=O)(=O)c2cc([N+](=O)[O-])ccc2N/N=C/c2c(C)[nH]c3ccccc23)cc1	none (no result: BAZ2B block, G9a block, L3MBTL1 inh)
C/C(=N/OC(=O)c1c(-c2ccccc2Cl)noc1C)c1cnccn1	none
O=C(CSc1nn(-c2ccc(F)cc2)c(=S)s1)N1CCN(C(=O)c2ccco2)CC1	none
COc1ccccc1Cn1c(=S)[nH]c2cc(C(=O)NCCCN3CCOCC3)ccc2c1=O	G9a block 35µM (no result: L3MBTL1 inh)
Cc1cc2c(s1)c1cnn(Cc3cc(OC(F)(F)F)ccc3F)c(=O)c1n2C	none (no result: BAZ2B block, HP1b binding inh, G9a block, L3MBTL1 inh)
Cc1cc(C)cc(NC(=O)C(CC(C)C)NC(=O)C2CCCCC2)c1 (stereo not drawn)	none (no result: L3MBTL1 inh)
COc1ccc(N2CCN(CC(=O)N3CCC(C)CC3)CC2)cc1	G9a block inconclusive
CCC1CN(C(=O)Nc2cccc3c2CCCC3)c2cc(C)ccc2O1 (stereo not drawn)	none (no result: L3MBTL1 inh)
COc1ccccc1/C=C/C(=O)N1CCN(S(=O)(=O)c2cccs2)CC1	none (no result: BAZ2B block, G9a block)
Cc1ccc(CSc2nnc(-c3ccccn3)n2C)cc1	BAZ2B block inconclusive
Cc1nnc2sc(SCC(=O)Nc3ccc(Br)cc3)nn2c1=O	BAZ2B block 39.8µM, JMJD2A Tudor inconclusive (no result: L3MBTL1 inh)
Cc1cccc(-c2cc3nc4c(c(N5CCOCC5)n3n2)CCCC4)c1	none
O=C(NC(=S)Nc1ccc2c(c1)OCCO2)c1cccc2ccccc12	BAZ2B block inconclusive, G9a block 39.8µM, JMJD2A Tudor inconclusive
Cc1cc(C)nc(NC(=O)c2cc(-c3ccc(C)s3)nc3ccccc23)c1	none
COc1ccccc1-n1cnnc1SCC(=O)Nc1nc(C)c(Cl)cc1Cl	none
O=[N+]([O-])c1cc(-c2csc(NCCc3nc4cc(C(F)(F)F)ccc4n3CCCO)n2)ccc1Cl	JMJD2A Tudor 45µM (no result: BAZ2B block, G9a block, L3MBTL1 inh)
CCc1ccc(-n2nc(CO)c(C(=O)NCc3ccccn3)n2)cc1	G9a block inconclusive (no result: L3MBTL1 inh)
CCOC(=O)C1=NN(N=O)C2(CC(=O)N(c3cc(C)cc(C)c3)C2=O)C1 (stereo not drawn)	G9a block 4.5µM (no result: L3MBTL1 inh)
CN(C)S(=O)(=O)c1cccc(NC(=O)CNCC2CCCCC2)c1	BAZ2B block inconclusive, G9a block 14.1µM, JMJD2A Tudor 22.4µM
CCOC(=O)c1ccc(N2C(=O)CC(N3CCC(Nc4ccc(F)cc4)CC3)C2=O)cc1 (stereo not drawn)	G9a block 10µM, JMJD2A Tudor inconclusive (no result: L3MBTL1 inh)
COC(=O)C(C(C)=O)C1=C/C(=N\S(=O)(=O)c2ccc(C)cc2)c2ccccc2C1=O (stereo not drawn)	G9a block 45µM (no result: L3MBTL1 inh)
CCC(=NCc1ccc(Cl)c(Cl)c1)c1nc(-c2ccco2)oc1O	BAZ2B block 12.6µM, HP1b binding inh inconclusive, G9a block 44.7µM, JMJD2A Tudor inconclusive
CCOc1cc(N2CCOCC2)c(OCC)cc1NC(=O)CCC1CCCC1	none
Cc1sc2ncnc(Nc3ccccc3)c2c1C	none (no result: L3MBTL1 inh)
CCOC(=O)c1cc(-c2ccc(OC)cc2)n(CCC(=O)Nc2ccc(OC)cc2OC)c1C	G9a block inconclusive, JMJD2A Tudor inconclusive (no result: L3MBTL1 inh)
N=C1/C(=C\c2coc3ccccc3c2=O)C(=O)N=C2SC(c3ccncc3)=NN12	BAZ2B block inconclusive, HP1b binding inh inconclusive, G9a block inconclusive, JMJD2A Tudor 56µM (no result: L3MBTL1 inh)
COCCn1c(Cc2ccccc2)nnc1SCC(=O)N1CCCC1=O	none
O=C(Cn1c(=O)c(C(F)(F)F)nc2ccccc21)Nc1ccc(Br)cc1F	none (no result: L3MBTL1 inh)
